# Sampled rows, rich in hits. Any-hit rate of the full collection: about 7.4%.
# SMN2 splice enh – qHTS Assay for Enhancers of SMN2 Splice Variant Expression | HEK293 SMN2-luciferase splicing reporter, luminescence, 30-36 h | AID 1458, 2008 | 2.8% of 210,000 active | Potency, µM (titrated, usually from 46.1 µM), usual class: activators; note: nearly all actives have a fitted effect of over 55% in size
#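 qHTS luciferase splicing reporter: luminescence rises when SMN2 exon 7 is included in transfected HEK293 cells. Compound exposure lasted 30-36 h at 37C, with 4.5 mM final sodium butyrate as control, followed by a ONE-Glo read.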
# FLuc counter – qHTS profiling assay for firefly luciferase inhibitor/activator using purifed enzyme and Km concentrations of substrates (counterscreen for miR-21 project); 6.9% of 360,000 active; Luciferin 4-monooxygenase (Photinus pyralis), P08659; AID 588342, 2011; purified FLuc, Km substrates, luminescence inhibition; Potency, µM (top dose mostly 57.5 µM), hits mostly inhibitors; note: nearly all actives have a fitted effect of over 55% in size
# Target sequence (P08659 whole entry, looked up): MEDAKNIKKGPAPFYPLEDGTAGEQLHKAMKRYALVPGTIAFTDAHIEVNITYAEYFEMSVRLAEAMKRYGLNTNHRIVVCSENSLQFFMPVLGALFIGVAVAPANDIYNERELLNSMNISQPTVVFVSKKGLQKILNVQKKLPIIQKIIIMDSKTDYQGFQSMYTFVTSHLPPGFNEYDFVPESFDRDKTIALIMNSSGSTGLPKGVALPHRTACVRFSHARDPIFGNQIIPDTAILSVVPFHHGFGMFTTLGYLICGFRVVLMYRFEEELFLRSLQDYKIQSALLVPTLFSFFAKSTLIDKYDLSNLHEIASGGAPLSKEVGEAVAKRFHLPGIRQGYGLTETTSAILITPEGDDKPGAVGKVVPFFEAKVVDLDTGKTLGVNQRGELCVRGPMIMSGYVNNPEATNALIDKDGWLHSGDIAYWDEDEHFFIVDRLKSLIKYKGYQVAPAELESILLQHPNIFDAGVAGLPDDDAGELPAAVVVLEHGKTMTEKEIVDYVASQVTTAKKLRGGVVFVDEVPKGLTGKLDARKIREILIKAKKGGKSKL
#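 Purified P. pyralis luciferase (10nM final) with 10uM D-luciferin and 10uM ATP (Km levels) in 50mM Tris acetate pH 7.5, 10mM Mg acetate, 0.01% Tween-20, 0.05% BSA; qHTS 6-point titration, ~60 µM downward; luminescence read.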
# Rab9 promoter act – qHTS Assay for Rab9 Promoter Activators; AID 485297, 2010; Potency, µM (highest dose often 9.22 µM), hits mostly activators; Huh7 Rab9 promoter-luciferase reporter, luminescence, 24 h; 2.8% of 320,000 active; note: nearly all actives have a fitted effect of over 60% in size
#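 Rab9 promoter-driven luciferase in stably transfected Huh7 cells; 1500 cells/well rested 2 h, exposed to compound in DMSO for 24 h at 37 °C, 5% CO2. Luminescence read 10 min after adding luciferase reagent at ambient temperature.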
# ELG1 genotoxic – qHTS screen for small molecules that induce genotoxicity in human embryonic kidney (HEK293T) cells expressing luciferase-tagged ELG1; AID 504466, 2011; HEK293T ELG1-luciferase reporter, luminescence, 16 h; 1.3% of 330,000 active; Potency, µM (highest dose often 46 µM), actives largely listed as activators; note: nearly all actives have a fitted effect of over 60% in size
#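 Step 1: seed 2,000 HEK293T ELG1-luciferase cells per well. Step 2: add compound or DMSO, incubate 16 hr at 37 °C. Step 3: ONE-Glo, 30 min at room temperature, read luminescence.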
# NPC1 prom act – qHTS Assay for NPC1 Promoter Activators | AID 485313, 2010 | 2.4% of 320,000 active | Potency, µM (highest dose often 9.22 µM), most hits filed as activators | Huh7 NPC1 promoter luciferase reporter, 24 h; note: nearly all actives have a fitted effect of over 60% in size
#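 NPC1 promoter–luciferase Huh7 cells; 24 h compound; luminescence.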
# A number is an active result; 0 = inactive; ? = inconclusive; - = no result shown; [ ] = another dose, or the depositor's remark. Calls come from the whole dose curve; as a rule, active = well fitted curve in the direction sought with a large enough effect; inconclusive = small, poorly fitted or top-dose-only effect, or another doubt; inactive = no such curve, though single readings can be large; an effect the other way counts as inactive or inconclusive.
SMILES,SMN2 splice enh,FLuc counter,Rab9 promoter act,ELG1 genotoxic,NPC1 prom act
COc1ccc(C2=CC(=O)C=CC2=O)cc1,-,8.49µM,0,0,0
CCOC(=O)/C=C/CCC/C=C/C(=O)c1ccccc1,0,-,-,-,-
N/C(=N\OC(=O)CCCc1ccccc1)c1cccc([N+](=O)[O-])c1,0,?,0,0,0
COc1ccccc1C(=O)Nc1ccc(OCC(=O)N2C(C)CCCC2C)cc1 (stereo not drawn),-,8.5µM,0,0,0
CC(=O)NS(=O)(=O)c1ccc(NC(=O)c2oc3c(Cl)cccc3c2C)cc1,-,13µM,0,0,0
CCOC(=O)c1cc2c(=O)n3ccccc3nc2n(CC(C)C)c1=NC(=O)COc1ccc(Cl)cc1,0,0,-,-,-
CCOC(=O)Cn1c(=O)n(CC2CCCO2)c2nc(-c3cccc(C)c3)nc(C(N)=O)c21 (stereo not drawn),-,0,-,-,-
CSc1nc(O)c(/C=C2\C=Nc3ccccc32)[nH]1,?,11µM,?,?,0
Cc1ccccc1-c1nnc(SCc2ccccc2)o1,14µM,8.5µM,?,15µM,?
Nc1cc(N)cc(C(=O)OCC(=O)Nc2cc(S(=O)(=O)N3CCCCC3)ccc2Cl)c1,0,17µM,0,0,0
CC(C(=O)NCc1ccccc1)n1ccc2cc(S(=O)(=O)N3CCCC3)ccc21 (stereo not drawn),-,0,-,-,-
COC(=O)c1ccc(CNC(=O)CCc2c[nH]c3ccccc23)cc1,-,0,0,0,0
O=C(CSc1nnc2ccccn12)Nc1cccc(-c2nc3ccccc3s2)c1,14µM,0,?,?,3.5µM
Clc1ccc(/C=C/c2nc3ccccc3[nH]2)cc1,0.79µM,0.076µM,0.2µM,0.58µM,0.1µM
COc1ccccc1NC(=O)c1cc(=O)c2ccc(C)c(C)c2o1,0,0,-,-,-
O=C(NNC1=C(C(=O)C(F)(F)F)CCC1)c1ccccc1Cl,0,0,0,0,0
Cc1oc(-c2ccccc2F)nc1CSc1nnc(C)n2c1cc1occc12,-,0,-,-,-
CCCCc1ccc(NC(=S)NCC2CCCO2)cc1 (stereo not drawn),0,?,0,0,0
Cc1cc(NC(=S)Nc2ccc(C)c(Cl)c2)n[nH]1,18µM,17µM,?,?,?
O=C(Nc1ccccc1F)Nc1ccccc1F,13µM,15µM,2.5µM,0,?
Cc1cc(=O)oc2cc(NC(=O)c3c(Cl)cnn3C)ccc12,-,0,0,?,0
O=C(Nc1nc2ccc(F)cc2s1)C1=COCCO1,-,0.426µM,0.282µM,?,0.708µM
COc1ccc(-c2cc3c(=O)n(CC(=O)NCCCN4CCC(N5CCCCC5)CC4)nc(C)n3n2)cc1,-,0,0,0,0
O=C(NCC1CC1)Nc1ccc(Cl)cc1,-,17µM,?,?,?
O/N=C/c1ccc2cccc(O)c2n1,-,?,0,0,0
SMILES,SMN2 splice enh,FLuc counter,Rab9 promoter act,ELG1 genotoxic,NPC1 prom act
O=C(OCC(=O)N1CCCC1)c1cccc(Br)c1,-,0,0,?,0
O=C(CCSc1nnnn1-c1ccccc1)N1CCOCC1,0,0,0,0,0
COCC(=O)N1CCC2(CCCN(C(=O)Nc3ccc(OC)cc3)C2)CC1,0,-,-,-,-
COc1ccc(C2Nc3ccccc3C(=O)N2c2ccc(C)cc2)cc1Cn1nc(C)c([N+](=O)[O-])c1C (stereo not drawn),-,0,?,?,?
Cc1ccc(-c2ccc(=O)n(CC(=O)NCCc3ccc(Cl)cc3)n2)cc1,-,0,-,-,-
CCOc1ccc(NC(=O)N2CCOc3ccccc32)cc1,-,0,-,-,-
O=C(OCC(=O)N1CCN(c2ccccc2)CC1)c1ccccc1[N+](=O)[O-],-,6.7µM,3.2µM,5.2µM,3.5µM
COc1ccc(-c2nnc(SCC(=O)Nc3ccc(C)c(C)c3)s2)cc1,-,0,-,-,-
Cc1ccc(-n2ncc3c(NCCCN4CCOCC4)ncnc32)cc1Cl,-,9.5µM,-,-,-
Cc1ccc(CCNC(=O)Cn2ncc3c([nH]c4ccc(C)cc43)c2=O)cc1,-,0,-,-,-
